Our source for the sensor-assay potency score (higher = more potent) values is the OligoGym collection.
Note: reference of the scale not given here.

One assay deals with DHCR7. Put plainly: pooled miR-30 sensor sort-seq; sequence = guide strand. The conditions noted are these: shRNA.
In the case of TAGTTGTAAAAGAAATTGCCTG, the sensor-assay potency score (higher = more potent) was -0.825.
As to TACAGAAGCACCTGGAAGGTGA, the sensor-assay potency score (higher = more potent) stood at 0.0614.
AAGTAGTAGACGATGAAGGGGG showed a sensor-assay potency score (higher = more potent) of 0.135.
Regarding TTGGCTTTGGGAATGTTGGGTT, the sensor-assay potency score (higher = more potent) was found to be 0.501.
Consider TTGTAAAAGAAATTGCCTGTGA, for which the sensor-assay potency score (higher = more potent) is 0.127.
Same read-out and setting: with TGATACTTGTTCACAACCCCTG the figure was -0.124; with TTGCAGTCTCTGGCGCTGGTGG, -0.837.
The same measure, in the same setting: as for TAGATGATGTAGAAGTAGGGCA, the figure is 0.47; as for TTGAAGAACAGCTTGAAGTCAA, 0.748.
On to TTGACCATGGCGAAGGTGGAGA, for which the sensor-assay potency score (higher = more potent) is -0.859.

The target of the next assay is DHPS. Described as above. Particulars: shRNA.
TAGGAATGGAAGAAGATCATGT had a sensor-assay potency score (higher = more potent) of 0.621.
Same read-out and setting: as for TTGCTGTACAGCGCGCCCGAAG, the figure is -1.67; as for TTCTGCTCCATCACCATCTGGT, 0.0359.
Same read-out and setting: as for TCGAGCTGTGCTTTAGCACGGC, the figure is -0.48; as for TAATACACGGACTCTGGGTTGT, -0.152; as for TGAGGTTGGATGTATATCCCAG, -0.155.
Still for that read-out and setting: as for TTGGTTGCTTGGAAGCCGGTGG, the figure is -0.209; as for TTCCAGCTTCTTCTCGATCATG, -1.22.
Regarding TTGTGCTGCACAAGGTAGCGAA, the sensor-assay potency score (higher = more potent) was -0.894.
Regarding TTTCCGATCCTATTGATCCCGT, the sensor-assay potency score (higher = more potent) is -0.549.
For the sequence TATCCCAGGAAAATGGTGCAGC, the sensor-assay potency score (higher = more potent) was -0.649.
Same read-out and setting: as for AAAGGTTTCAGCCACAAGCAGG, the figure is -1.41.
On the same count and under the same terms, with TTGACTTGCTGTACAGCGCGCC the figure was 0.283.
The same measure, in the same setting: with ATTGACTTGCTGTACAGCGCGC the figure was -0.633.
In the case of TAAACAGCGTAGTCGGCCCCGT, the sensor-assay potency score (higher = more potent) is -0.782.
Consider TATTGATCCCGTTCTCCCGGAG, for which the sensor-assay potency score (higher = more potent) was -0.362.
Consider TACGTCCACCATGTTGTGCTGC, for which the sensor-assay potency score (higher = more potent) is -0.635.
Turning to TCTTCATCCTGTGACAGTGGTT, the sensor-assay potency score (higher = more potent) was -0.839.
Regarding TTGATGTAAACAGCGTAGTCGG, the sensor-assay potency score (higher = more potent) was -0.879.
As for TGATGTAAACAGCGTAGTCGGC, the sensor-assay potency score (higher = more potent) was -0.353.
TGTGTTGATGTAAACAGCGTAG: the sensor-assay potency score (higher = more potent) is -0.876.
In the case of TCGGGCGGCAACGTCGAGCTGT, the sensor-assay potency score (higher = more potent) was -0.875.
Regarding TTCTTCTCGATCATGGCATTGA, the sensor-assay potency score (higher = more potent) was -0.43.
Sequence TAGCTGACCAAAAAGTAGGGGA returned a sensor-assay potency score (higher = more potent) of 0.0141.

Another assay concerns the target DHX35. The assay is described as above. The conditions noted are these: shRNA.
Take TAACACAAAACAGCGCACGAGT: the sensor-assay potency score (higher = more potent) was -0.967.
For TAAGGGTTGTAAACAACCGTTG, the sensor-assay potency score (higher = more potent) is -0.768.
Sequence TTGAAACTTGACAAGAAGCTTT showed a sensor-assay potency score (higher = more potent) of 0.0953.
Same read-out and setting: as for ATAAGGGTTGTAAACAACCGTT, the figure is -1.1; as for TAGGCGACAGTCTTTGTCCAGA, -0.612; as for TAGATAAAAGATATCCACCGGA, -0.104.
